# The supplement of paper PMC8975748
# Structures can show the parent of a compound that is named as a salt.
# Test system: Saccharomyces cerevisiae BY4741 SeMeCo community
# Assay: z-score of subpopulation abundance vs DMSO median, subpopulation auxotrophic for LUM; higher = larger share of this subpopulation than in DMSO controls
# Conditions: 10 µM; 24 h; SM minimal medium; subpopulation (auxotrophy): LUM
# Experimental: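 Fluorescent four-plasmid SeMeCo (self-establishing metabolically cooperating S. cerevisiae BY4741 community; plasmids pH-mRuby2, pL-mWasabi, pU-eCFP, pM-TagRFP657) was grown 24 h in minimal SM medium with each Selleck FDA-approved drug at 10 µM in 384-well plates. Cells were fixed and imaged by high-content confocal microscopy. For each auxotrophic subpopulation (and the prototroph), a z-score gives the deviation from the DMSO vehicle-control population median.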
row,SMILES,z-score of subpopulation abundance
1,C[N+]1(C)[C@@H]2C[C@@H](OC(=O)[C@H](CO)c3ccccc3)C[C@H]1[C@@H]1O[C@@H]12 [Methscopolamine],0.43
2,CN[C@@H]1[C@@H](O)[C@@H](O[C@@H]2[C@@H](O)[C@H](O[C@H]3O[C@H](CN)CC[C@H]3N)[C@@H](N)C[C@H]2N)OC[C@]1(C)O.CN[C@@H]1[C@@H](O)[C@@H](O[C@@H]2[C@@H](O)[C@H](O[C@H]3O[C@H]([C@@H](C)N)CC[C@H]3N)[C@@H](N)C[C@H]2N)OC[C@]1(C)O.CN[C@@H]1[C@@H](O)[C@@H](O[C@@H]2[C@@H](O)[C@H](O[C@H]3O[C@H]([C@@H](C)NC)CC[C@H]3N)[C@@H](N)C[C@H]2N)OC[C@]1(C)O [Gentamicin Sulfate],-0.47
3,CC(=O)O[C@H]1C[C@@H]2CC[C@@H]3[C@H](CC[C@@]4(C)[C@H]3C[C@H]([N+]3(C)CCCCC3)[C@@H]4OC(C)=O)[C@@]2(C)C[C@@H]1[N+]1(C)CCCCC1 [Pancuronium dibromide],-0.96
4,COc1ccc(C(CN(C)C)C2(O)CCCCC2)cc1 (centres undefined) [Venlafaxine HCl],1.02
5,COC(=O)C1=CCCN(C)C1 [Arecoline HBr],0.07
6,CCCCCCCCCCCCCCCC[n+]1ccccc1 [Cetylpyridinium Chloride],7.62
7,Nc1ccncc1 [4-Aminopyridine],0.34
8,CC(C)N(CCC(C(N)=O)(c1ccccc1)c1ccccn1)C(C)C (centres undefined) [Disopyramide],0.92
9,O=C(O[C@H]1C[C@H]2CC[C@@H](C1)[N+]21CCCC1)C(O)(c1ccccc1)c1ccccc1 [Trospium chloride],-0.13
10,COc1ccc2c3c([nH]c2c1)C(C)=NCC3 [Harmaline],-4.96
11,C=CN1CCCC1=O.II [Povidone iodine],0.83
12,CCOC(=O)Nc1ccc(NCc2ccc(F)cc2)cc1N [Retigabine 2HCl],-0.01
13,C=C[C@H]1CN2CC[C@H]1C[C@H]2[C@H](O)c1ccnc2ccccc12 [Cinchonidine],0.19
14,O=C(O[C@H]1C[N+]2(CCCOc3ccccc3)CCC1CC2)C(O)(c1cccs1)c1cccs1 [Aclidinium Bromide],-0.16
15,O=c1[nH]c2ccccc2n1CCCN1CCC(n2c(=O)[nH]c3cc(Cl)ccc32)CC1 [Domperidone],-0.33
16,CC1(C)SC2C(N)C(=O)N2C1C(=O)O (centres undefined) [6-Aminopenicillanic acid],-0.93
17,C[CH2][Hg][S]c1ccccc1C(=O)[O-].[Na+] [Thimerosal],21

row,SMILES,z-score of subpopulation abundance
1,CN1c2ccccc2C(NCCCCCCC(=O)O)c2ccc(Cl)cc2S1(=O)=O (centres undefined) [Tianeptine sodium],0.15
2,"NCC(O)c1ccc(O)cc1 (racemic) [(+,-)-Octopamine HCl]",0.58
3,CC[C@H]1[C@@H]2C[C@H]3[C@@H]4N(C)c5ccccc5[C@]45C[C@@H]([C@@H]2[C@H]5O)N3[C@@H]1O [Ajmaline],-0.35
4,CN(C)[C@@H]1C(=O)C(C(N)=O)=C(O)[C@@]2(O)C(=O)C3=C(O)c4c(O)cccc4[C@@](C)(O)[C@H]3C[C@@H]12 [Tetracycline HCl],-0.52
5,CCN1CC2(OC(=O)c3ccccc3NC(C)=O)CCC(OC)C34C1C(CC23)C1(O)CC(OC)C2CC4C1(O)C2OC (centres undefined) [Lappaconitine],0.98
6,NCCc1c[nH]c2ccc(O)cc12 [Serotonin HCl],-0.88
7,C=C(C)[C@H]1Cc2c(ccc3c2O[C@@H]2COc4cc(OC)c(OC)cc4[C@@H]2C3=O)O1 [Rotenone (Barbasco)],-0.01
8,Cc1cc(C(C#N)c2ccc(Cl)cc2)c(Cl)cc1NC(=O)c1cc(I)cc(I)c1O (centres undefined) [Closantel],0.43
9,Oc1cccc2cccnc12 [8-Hydroxyquinoline],-0.89
10,CC[C@@H](C(N)=O)N1CCCC1=O [Levetiracetam],-0.55
11,C[N+](C)(C)CCCCCCCCCC[N+](C)(C)C [Decamethonium Bromide],0.08
12,O=[N+]([O-])C(Br)(CO)CO [Bronopol],-0.07
13,CN1[C@@H]2CC[C@H]1C[C@@H](OC(=O)[C@H](CO)c1ccccc1)C2 [Hyoscyamine],-0.43
14,CNC1CC(N)C(O)C(OC2OC(CO)C(O)C3OC4(OC(C(N)CO)C(O)C(O)C4O)OC23)C1O (centres undefined) [Hygromycin B],-0.17
15,NC(=O)CN1CCCC1=O [Piracetam],2.09
16,COc1ccc(C=O)cc1 [p-Anisaldehyde],-0.69
17,CN(C)C(=O)Oc1cccc([N+](C)(C)C)c1 [Neostigmine Bromide],0.02
